A selection: hits, their analogues and other compounds. The true share with any hit is near 2.4%.
FEN1 inhibitor: inhibitors of human flap endonuclease 1; P39748; Recombinant FEN1 flap cleavage, fluorescence, 15 min; Potency, µM (doses to about 114 µM), without a hit: at the top dose activity change, negative = inhibition, hits mostly inhibitors; 390,000 tested, 0.35% active; further: on the % scale 0 is the no-effect control and ±100 the full control effect; nearly all actives have a fitted effect of over 65% in size
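Steps: FEN1 (10 nM) dispensed; compound added by pin tool; 15 min at room temperature; substrate added to 50 nM final; reads at 0 min and 15 min; data normalized and fitted (four-parameter Hill).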
POLH inh: DNA polymerase eta (human) inhibition; Q9Y253; recombinant Pol eta, fluorescent DNA replication assay; Potency, µM (highest dose often 114 µM), for inactives: at the highest dose activity change, negative = inhibition, hits mostly inhibitors; 390,000 tested, 1.2% active; AID 588591; further: on the % scale 0 is the no-effect control and ±100 the full control effect
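Pol eta (10 nM) was preincubated with compounds for 15 min at room temperature, after which fluorescent replication substrate (50 nM final) was added to start the reaction. Fluorescence was read kinetically at 0 and 10 min.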
WRN helicase inh-1: inhibitors of human WRN helicase. Q14191. WRN helicase unwinding, fluorescent forked duplex, kinetic. Potency, µM (doses to about 114 µM), without a hit: at the highest dose activity change, negative = inhibition, usual class: inhibitors. 360,000 tested, 0.46% active. AID 651768; further: on the % scale 0 is the no-effect control and ±100 the full control effect; nearly all actives have a fitted effect of over 55% in size
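Screening of the MLSMR collection measured strand separation of a quenched forked DNA duplex (100 nM) by 20 nM WRN with 2 mM ATP, all final. Compounds were preincubated with enzyme 15 min at room temperature.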
Pol kappa inh: inhibitors of human DNA polymerase kappa; Q9UBT6; purified Pol kappa, fluorescent DNA synthesis assay, 10 min; Potency, µM (top dose mostly 107 µM), inactives show top-dose activity, negative = inhibition, actives largely listed as inhibitors; 400,000 tested, 0.53% active; AID 588579; further: on the % scale 0 is the no-effect control and ±100 the full control effect
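Inhibition of 10 nM Pol kappa is measured by a fluorescent read-out at 0 and 10 min following addition of 50 nM substrate (final), with a 15-min room-temperature compound preincubation.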
POLB inh: inhibitors of human DNA polymerase beta; P06746; Potency, µM (doses to about 114 µM), for the others: at the top dose activity change, negative = inhibition, hits mostly inhibitors; Pol beta primer extension/strand displacement, fluorescence kinetic; AID 485314; 340,000 tested, 1.3% active; further: on the % scale 0 is the no-effect control and ±100 the full control effect
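Enzyme-only controls used 10 nM Pol beta; buffer lacking enzyme served as negative control. Compound preincubated 15 min, then 50 nM substrate added; 0 and 10 min reads at room temperature.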
POLI inh: inhibitors of human DNA polymerase iota. Pol iota fluorescent replication assay, 10 min. Potency, µM (top dose mostly 115 µM), without a hit: at the top dose activity, negative = inhibition, usual class: inhibitors. AID 588590. 390,000 tested, 1% active. Q9UNA4
Target sequence (Q9UNA4 whole entry, looked up): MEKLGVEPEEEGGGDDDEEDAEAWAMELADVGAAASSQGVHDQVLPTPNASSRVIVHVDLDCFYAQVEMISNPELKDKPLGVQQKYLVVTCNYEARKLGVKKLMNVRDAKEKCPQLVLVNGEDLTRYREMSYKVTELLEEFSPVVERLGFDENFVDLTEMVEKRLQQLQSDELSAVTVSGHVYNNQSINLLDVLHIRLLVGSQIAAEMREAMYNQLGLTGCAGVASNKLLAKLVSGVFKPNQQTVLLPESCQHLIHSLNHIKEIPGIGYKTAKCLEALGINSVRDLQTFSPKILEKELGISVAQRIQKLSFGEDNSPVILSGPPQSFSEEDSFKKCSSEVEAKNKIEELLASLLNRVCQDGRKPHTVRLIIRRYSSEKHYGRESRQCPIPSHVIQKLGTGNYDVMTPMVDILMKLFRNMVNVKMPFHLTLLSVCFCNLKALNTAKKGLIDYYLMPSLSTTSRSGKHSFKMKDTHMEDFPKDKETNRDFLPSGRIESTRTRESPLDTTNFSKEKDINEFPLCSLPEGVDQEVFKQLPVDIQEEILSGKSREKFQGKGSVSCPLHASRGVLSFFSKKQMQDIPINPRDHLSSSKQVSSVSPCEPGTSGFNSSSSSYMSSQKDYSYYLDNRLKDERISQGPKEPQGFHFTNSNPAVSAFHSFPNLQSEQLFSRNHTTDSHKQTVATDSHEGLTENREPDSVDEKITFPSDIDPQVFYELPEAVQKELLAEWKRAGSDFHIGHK
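Fluorescent replication assay read twice, at 0 min and 10 min after adding 50 nM (final) substrate. Enzyme (10 nM) and compounds were first incubated 15 min at room temperature; enzyme-free buffer wells were negative controls.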
WRN helicase inh-2: WRN helicase inhibition, cherry-pick retest; Potency, µM (series often up to 57.1 µM), for the others: at the highest dose activity, negative = inhibition, most hits filed as inhibitors; WRN helicase DNA unwinding, fluorescence kinetic; shares compounds with WRN helicase inh-1; 610 tested, 63% active; further: nearly all actives have a fitted effect of over 65% in size
TO displacement: binds DNA, flagged in WRN inhibitor counterscreen | thiazole orange DNA binding displacement, fluorescence | Potency, µM (doses to about 57.1 µM), for the others: top-dose activity change, negative = inhibition, usual class: inhibitors | shares compounds with WRN helicase inh-1 | AID 720499 | 610 tested, 10% active;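 further: drop in dye fluorescence marks compound binding to DNA; on the % scale 0 is the no-effect control and ±100 the full control effect; nearly all actives have a fitted effect of over 60% in size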
BLM helicase inh: blocks human BLM helicase in WRN counterscreen; Recombinant BLM helicase DNA unwinding, red fluorescence; 610 tested, 60% active; Potency, µM (top dose mostly 57.1 µM), inactives show at the highest dose activity change, negative = inhibition, usual class: inhibitors; shares compounds with WRN helicase inh-1; further: nearly all actives have a fitted effect of over 60% in size
An asterisk follows results filed as active; ? = inconclusive; / = no result shown; [ ] = another dose, or the depositor's remark. The call rests on the fitted dose curve; in most records, active means well fitted curve in the direction sought with a large enough effect; inconclusive means small, poorly fitted or top-dose-only effect, or another doubt; inactive means no such curve, though single readings can be large; an effect the other way counts as inactive or inconclusive. Potency means the concentration at half of the fitted maximal effect.

SMILES	FEN1 inhibitor	POLH inh	WRN helicase inh-1	Pol kappa inh	POLB inh	POLI inh	WRN helicase inh-2	TO displacement	BLM helicase inh
CCc1cc(=O)oc2cc(C)c(CN3CCCCC3)c(O)c12	50µM*	14µM*	25µM*	18µM*	8.9µM*	7.9µM*	?	-21%	?
CN1C(=O)C[C@@H](C(=O)N[C@@H](Cc2cnc[nH]2)C(=O)N2CCC[C@H]2C(N)=O)NC1=O	/	/	/	3%[19.4 µM]	/	/	/	/	/
COc1cc(/C=C2\C(=N)N3N=C(S(C)(=O)=O)SC3=NC2=O)cc(OC)c1OCCOc1cccc(C)c1	-8%	?	-33%	-8%	?	93%	/	/	/
N#C/C(=C\c1ccc(O)c([N+](=O)[O-])c1)c1nc2ccccc2s1	?	20µM*	32µM*	-27%	50µM*	?	24µM*	22µM*	24µM*
Oc1ccc(O)c(Cc2nc3ccccc3[nH]2)c1	-21%	2%	89µM*	-19%	0%	-10%	22µM*	?	6.8µM*
COc1cc(/C=N/N=C2/SCC(=O)N2c2ccc(O)cc2)ccc1O	-2%	-2%	79µM*	-8%	1%	81%	-8%	32%	-14%
N#Cc1c([N+](=O)[O-])cc([N+](=O)[O-])cc1S(=O)(=O)Cc1ccccc1	79µM*	?	11µM*	-9%	/	?	-24%	?	-24%
CCOC(=O)c1ccc(CNc2ncnc3nc[nH]c23)cc1	-16%	/	/	?	/	?	/	/	/
O=C(COc1ccc(/C=N/NC(=O)c2ccncc2)cc1)Nc1ccc([N+](=O)[O-])cc1	-14%	-6%	9%[57.1 µM]	-2%	24%	-10%	/	/	/
CCOc1cccc(CNc2ccc(O)cc2)c1OCc1ccc(Cl)cc1Cl	-11%	?	?	-18%	-1%	3.2µM*	-29%	-27%	?
CCc1ccccc1NS(=O)(=O)c1ccc2[nH]cc(C(=O)NC3CCCC3)c(=O)c2c1	-8%	?	-20%	-22%	?	?	/	/	/
CCOC(=O)C1=C(C)NC(=O)NC1c1ccc(Br)o1 (stereo not drawn)	12%	-12%	-3%	-1%	2%	70%	/	/	/
CSc1ccc(/C=C/c2nc3ccccc3n2S(=O)(=O)c2ccc(Br)cc2)cc1	-18%	-8%	/	-12%	16%	?	/	/	/
Cc1ccc(-n2ncc3c(Nc4cccc(C(F)(F)F)c4)ncnc32)cc1C	15%	3%	/	-2%[60.1 µM]	0%	18%	/	/	/
COc1ccc2c(c1)OC1(O)COc3cc(OC)c(OC)cc3C1=C2 (stereo not drawn)	/	/	/	-15%[60.1 µM]	/	/	/	/	/
NC(=NCc1ccc(Cl)cc1Cl)NC(=O)c1nc(Cl)c(N)nc1N	/	/	/	-4%[19.4 µM]	/	/	/	/	/
COc1cc(-c2cnc3c(NC=O)cc(-c4cccc(NC(C)=O)c4)cn23)cc(OC)c1OC	/	/	25µM*	/	/	/	9.6µM*	8%	15µM*
COc1ccccc1NC(C)=O	5%	0%	2%	2%	-5%	?	/	/	/
CCn1cc2nc(SCc3ccccc3Cl)n(Cc3ccc(OC)cc3)c(=O)c2n1	-17%	-5%	/	0%	-29%	-1%	/	/	/
C=CCn1c(SCC(=O)c2ccc(O)c(O)c2)nnc1-c1ccc(C)cc1	13%	?	?	?	/	?	19µM*	-5%	?
COc1ccc([N+](=O)[O-])c(S(=O)(=O)c2ccc(Cl)cc2)n1	-20%	-8%	16µM*	5%	-23%	?	?	-5%	-16%
Cc1ccc(N=Cc2cc(Cc3ccccc3Cl)cc([N+](=O)[O-])c2O)c(O)c1	-32%	50µM*	28µM*	-81%	16µM*	?	24µM*	?	22µM*
Cc1csc2nc(COC(=O)c3ccccc3NC(=O)c3ccc(C(C)(C)C)cc3)cc(=O)n12	16%	-4%	/	-6%[60.1 µM]	2%	9%	/	/	/
O=[N+]([O-])c1cc2c(c3cccnc13)COCO2	-8%	10µM*	?	-21%	/	40µM*	?	-29%	15µM*
CC(=Cc1ccccc1)C=C1SC(=S)N(CCCC(=O)Nc2ccc(C(=O)O)cc2)C1=O	/	/	-13%[57.1 µM]	/	/	/	/	/	/
SMILES	FEN1 inhibitor	POLH inh	WRN helicase inh-1	Pol kappa inh	POLB inh	POLI inh	WRN helicase inh-2	TO displacement	BLM helicase inh
O=C1NC(=Nc2ccc(O)cc2)S/C1=C\C=C\c1ccco1	-15%	32µM*	?	-44%	20µM*	?	19µM*	?	22µM*
COc1ccccc1CNc1ncnc2ccc(-c3ccccc3OC)cc12	/	/	/	8%[60.1 µM]	/	/	/	/	/
COc1ccc(Nc2nc(N)c3cc(OC)c(OC)cc3n2)cc1	?	?	/	-9%	?	-12%	22µM*	?	22µM*
COc1cccc(NC(=O)CSc2cc(C)c3ccccc3n2)c1	8%	/	/	1%	-1%	36%	/	/	/
O=C(CCCN1C(=O)/C(=C/c2cccs2)SC1=S)Nc1ccccn1	15%	-19%	3%	-1%	-25%	-13%	/	/	/
CSc1ccc(/C=C2\C=Cc3ccc([N+](=O)[O-])cc32)cc1	-13%	/	/	-22%	/	29%	/	/	/
Cc1[nH]c2ccccc2c1C(=O)CNc1ccc(Br)cc1	-31%	/	/	-20%	/	?	/	/	/
CCc1ccccc1OCC(=O)Nc1ccc(S(N)(=O)=O)cc1	-4%	9%	8%	-6%	-1%	-5%	/	/	/
